Reference: PubChem BioAssay AID1345085 (National Center for Advancing Translational Sciences (NCATS), 2018)
Results filed as inconclusive are left out. Unmarked numbers belong to inactive results. The source made the active and inactive calls. Calls come from the whole dose curve; as a rule, active = well fitted cell-killing curve with a large enough effect; inconclusive = small, poorly fitted or top-dose-only effect, or effect the other way; inactive = no such curve, though single readings can be large or run the other way.

The molecules below were run on C33A (assay: Confirmatory qHTS for gynecologic anti-cancer compounds from libraries of approved drugs and bioactive compounds). Details: gynecologic cancer cell panel viability, ATPlite luminescence, 48 h; series mostly up to 57.6 µM; activity change, negative = viability loss: at the top concentration.
In short: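 Cells (1,000/well) plated 16 h, then exposed 48 h at 37 °C to 11 concentrations (1:3) from 57.5 uM to 0.977 nM. Viability by ATPlite luminescence after 15 min; IC50 derived, with HEK 293T used for selectivity index.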
% is set by controls: 0 for no effect and ±100 for the full control effect; potency is the fitted concentration of half-maximal effect.
Note: nearly all actives have a fitted effect of over 55% in size.

| Structure (SMILES) | activity change, negative = viability loss | Potency |
| --- | --- | --- |
| CCNC(=O)C[C@@H]1N=C(c2ccc(Cl)cc2)c2cc(OC)ccc2-n2c(C)nnc21 | -5.6% |  |
| C/C=C(/C)C(=O)O[C@H]1C(C)=C2[C@H]([C@@H]1OC(=O)CCCCCCC)[C@@](C)(OC(C)=O)C[C@H](OC(=O)CCC)[C@@]1(O)[C@H]2OC(=O)[C@@]1(C)O |  | 21.7 µM (active) |
| CCC(=O)O[C@H]1CC[C@H]2[C@@H]3CCC4=CC(=O)CC[C@]4(C)[C@H]3CC[C@]12C | 2.88% |  |
| Cc1sc2c(c1C)C(c1ccc(Cl)cc1)=NC(CC(=O)OC(C)(C)C)c1nnc(C)n1-2 (stereo unspecified) | -10.4% |  |
| CCN1CCN(C(=O)Cc2ccc(Nc3ncc(F)c(Nc4ccc(C(=O)Nc5ccccc5Cl)cc4)n3)cc2)CC1 | -12.3% |  |
| C[C@]12CC[C@H]3[C@@H](CCC4=CC(=O)CC[C@@H]43)[C@@H]1CC[C@@H]2OC(=O)CCc1ccccc1 | 8.47% |  |
